Experimental data published in ChEMBL document CHEMBL3433997, “St. Jude Leishmania screening dataset” (2016).

Columns and labels:
Type in all cases: functional
[1] = target: Solute carrier family 2, facilitated glucose transporter member 1 (Homo sapiens) (UniProt P11166); experiment: ST_JUDE_LEISH: Cytotoxicity at 2uM final concentration against transgenic Leishmania Mexicana promastigotes LmGLUT1 that are glucose transport deficient and complemented with the human glucose transporter GLUT1. Activity is measured by DNA content using SYBR green in vitro
[2] = target: Hexose transporter 1 (Plasmodium falciparum) (UniProt O97467); experiment: ST_JUDE_LEISH: Cytotoxicity at 2uM final concentration against transgenic Leishmania Mexicana promastigotes LmPfHT that are glucose transport deficient and complemented with the Plasmodium falciparum hexose transporter. Activity is measured by DNA content using SYBR green in vitro
[3] = target: Glucose transporter (Leishmania mexicana) (UniProt O61059); experiment: ST_JUDE_LEISH: Cytotoxicity at 2uM final concentration against transgenic Leishmania Mexicana promastigotes LmGT2 that are glucose transport deficient and complemented with the L. Mexicana glucose transporter 2. Activity is measured by DNA content using SYBR green in vitro

Sequence of Solute carrier family 2, facilitated glucose transporter member 1 (Homo sapiens) (P11166 whole entry): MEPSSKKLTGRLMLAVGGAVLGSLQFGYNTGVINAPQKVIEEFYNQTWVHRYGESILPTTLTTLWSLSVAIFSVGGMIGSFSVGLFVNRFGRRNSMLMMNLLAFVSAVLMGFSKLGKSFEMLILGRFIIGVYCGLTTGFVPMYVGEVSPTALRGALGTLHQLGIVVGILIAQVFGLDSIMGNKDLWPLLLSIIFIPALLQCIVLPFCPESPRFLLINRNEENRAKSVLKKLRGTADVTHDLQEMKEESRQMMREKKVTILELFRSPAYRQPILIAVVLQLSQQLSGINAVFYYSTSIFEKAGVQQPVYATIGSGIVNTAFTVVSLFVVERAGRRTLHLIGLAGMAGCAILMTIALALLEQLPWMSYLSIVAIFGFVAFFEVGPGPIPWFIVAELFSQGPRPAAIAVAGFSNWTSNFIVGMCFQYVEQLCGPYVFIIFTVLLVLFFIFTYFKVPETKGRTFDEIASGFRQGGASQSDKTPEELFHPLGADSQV

COC(=O)c1cc(/C(C)=N/Nc2nc3ccccc3[nH]2)ccc1O
inhibition [1]: 4.85%
inhibition [2]: 5.41%
inhibition [3]: 1.77%

O=S(=O)(NC1CCCCN(Cc2ccccc2O)C1)c1ccc(C(F)(F)F)cc1 (centres undefined)
inhibition [1]: 1.87%
inhibition [2]: 4.93%
inhibition [3]: 0.86%

O=C(Nc1cccc(CN2CCCN(Cc3ccc(O)cc3)CC2)c1)c1ccc(Cl)c(Cl)c1
inhibition [1]: 10.6%
inhibition [2]: 11%
inhibition [3]: 5.2%

Cc1ccc(C2CCN(CCCCNC(=O)c3ccc(-c4ccc(C#N)cc4)cc3)CC2)c(O)c1
inhibition [1]: 7.24%
inhibition [2]: 7.29%
inhibition [3]: 7.94%

COc1ccc2nccc([C@@H](O)CN3CCC(NC(=O)C(c4ccsc4)N4CCN(c5ccccc5OC)CC4)CC3)c2c1 (some centres undefined)
inhibition [1]: 1.93%
inhibition [2]: 1.41%
inhibition [3]: 0.49%

COc1ccc(NC(=O)N2CCN(CCCCCNC(=O)/C=C/c3ccc(C(F)(F)F)cc3)CC2)cc1Cl
inhibition [1]: 2.21%
inhibition [2]: 1.82%
inhibition [3]: 1.35%

CN(C)CC1CCCN1Cc1ccccc1-c1cnn(C)c(=O)c1Oc1ccc(F)cc1 (centres undefined)
inhibition [1]: 5.23%
inhibition [2]: 4.08%
inhibition [3]: 4.45%

CC(=O)Nc1cccc(C(=O)Nc2cccc(-c3csc(-c4nc5ccccc5[nH]4)c3)c2)c1
inhibition [1]: 4.93%
inhibition [2]: 2.83%
inhibition [3]: 3.14%

COc1cc(Nc2nccc(N3CCC(NC(=O)C4COc5ccccc5O4)C3)n2)cc(OC)c1OC (centres undefined)
inhibition [1]: 2.77%
inhibition [2]: 1.3%
inhibition [3]: 2.12%

Oc1cc(Nc2ccnc3cc(-c4ccc(CN5CCCCC5)o4)ccc23)c(Cl)cc1F
inhibition [1]: 3.23%
inhibition [2]: 6.46%
inhibition [3]: 3.68%

COc1ccc(CNCc2ccc(-c3cccc(-c4nc5cccc(C)c5[nH]4)c3)cc2)cc1
inhibition [1]: 2.87%
inhibition [2]: 1.37%
inhibition [3]: 0.41%

O=C(Nc1cc2cc(-c3ccc(CN4CCCCC4)cc3)ccc2n2cnnc12)NC1CCCC1
inhibition [1]: 22.1%
inhibition [2]: 6.44%
inhibition [3]: 3.67%

COCCN(CCOC)c1ncc(-c2ccsc2)c(-c2nc(C)c(C)s2)n1
inhibition [1]: -1.28%
inhibition [2]: 0.1%
inhibition [3]: 1.83%

CCC(C)(C)C1CCc2nc(N)nc(N)c2C1 (centres undefined)
inhibition [1]: 67%
inhibition [2]: 71.9%
inhibition [3]: 56.1%

Cc1ccc(-c2nnc(Nc3ccc(C(=O)N4CCCCC4)cc3)c3ccccc23)cc1S(=O)(=O)NCC1CCCO1 (centres undefined)
inhibition [1]: 4.15%
inhibition [2]: 21.1%
inhibition [3]: 3.22%

COc1ccc(CN2C(=S)N(Cc3ccccc3)C(=O)C2CC(=O)Nc2ccccc2)cc1OC (centres undefined)
inhibition [1]: 0.79%
inhibition [2]: -0.87%
inhibition [3]: -2.09%

c1cc(C2=NC3CCCCC3N2)ccc1OCCCOc1ccc(C2=NC3CCCCC3N2)cc1 (centres undefined)
inhibition [1]: 7.04%
inhibition [2]: 6.74%
inhibition [3]: 1.12%

CN1CCC(C(=O)Nc2ccc(-c3cccc(-c4nc5cc(F)ccc5[nH]4)c3)cc2)CC1
inhibition [1]: 8.95%
inhibition [2]: 9.27%
inhibition [3]: 8.51%
